From PubChem BioAssay (NCATS)
Inconclusive results are not listed. A number with no mark means an inactive call. The call rests on the fitted dose curve; in most records, active means well fitted inhibition curve with a large enough effect; inconclusive means small, poorly fitted or top-dose-only effect; inactive means no such curve, though single readings can be large or run the other way.

test: NS1 protein of Zika virus - qHTS assay to identify small molecule inhibitors in human HEK 293 cells (AID 1347053); conditions: HEK293 ZIKV MR766 infection, NS1 TR-FRET, 24 h; series mostly up to 46.1 µM; activity change, negative = inhibition: at the top concentration;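 further: plate controls were infected untreated cells for no effect and uninfected cells for full effect; nearly all actives have a fitted effect of over 55% in size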
From the text: National Center for Advancing Translational Sciences [NCATS]
Johns Hopkins University School of Medicine
The non-structural 1 (NS1) protein of zika virus is known to associate with the viral replication complex. This cell-based TR-FRET ZIKV NS-1 assay measures the increased NS-1 protein in human HEK 293 cells after a 24-hour Zika virus infection by a TR-FRET assay readout. A decrease in the Time-resolved fluorescence energy transfer (TR-FRET) signal in this assay by small molecule treatment indicates an inhibitory effect of the small molecule on the expression of Zika virus NS1 correlating with Zika virus replication.
HEK 293 cells were cultured in EMEM (ATCC, Cat. # 30-2003) medium with 10% fetal bovine serum (GE healthcare Life Sciences, Cat. # SH30071.03), and 1% Pen/Strep (Gibco, Cat. # 15140-122). Cells were seeded in the assay plate and incubated at 37 C with 5% CO2 for 20 hours. Compounds were added to cells and incubated for one hour before addition of ZIKV MR766 strain solution to cells (MOI = 0.5). After an incubation at 37 C for 24 hours, the reagent mixture of TR-FRET ZIKV NS1 assay using two anti-ZIKV NS1 antibodies was added to assay plates. The TR-FRET signals in assay plates were measured using an Envision plate reader (PerkinElmer). Data were normalized by using the cell-containing wells without ZIKV as a negative control (0% NS-1) and wells containing ZIKV infected cells as a positive control (100% NS-1 level).

Q: With `NS(=O)(=O)c1cc(C(=O)NN2C[C@H]3[C@H]4CCC(C4)[C@H]3C2)ccc1Cl` as the compound, how does the “activity change, negative = inhibition” value read?
A: Its value is 1.27%.

Q: With `CCn1ccc(NS(=O)(=O)c2ccc(N)cc2)nc1=O` as the compound, how does the “activity change, negative = inhibition” value read?
A: Its value is -7.1%.

Q: With `CCN(CC)CC(=O)Oc1ccc(NC(C)=O)cc1` as the compound, how does the “activity change, negative = inhibition” value read?
A: Its value is 6.78%.

Q: Which “activity change, negative = inhibition” value does the source give for `COc1c(N2C[C@@H]3CCCN[C@@H]3C2)c(F)cc2c(=O)c(C(=O)O)cn(C3CC3)c12` here?
A: Its value is 11.8%.

Q: Which “activity change, negative = inhibition” value does the source give for `CCOC(=O)Oc1ccc(CCNC(=O)[C@H](CCSC)NC(C)=O)cc1OC(=O)OCC` here?
A: Its value is -3.54%.

Q: With `CC(=O)OCC[N+](C)(C)C` as the compound, how does the “activity change, negative = inhibition” value read?
A: Its value is 3.75%.

Q: Which “activity change, negative = inhibition” value does the source give for `COC(=O)c1cc(Cl)ccc1NS(=O)(=O)C(F)(F)F` here?
A: Its value is 0.451%.

Q: Which “activity change, negative = inhibition” value does the source give for `C[N+](C)(C)CCO` here?
A: Its value is -13.3%.

Q: For `COc1ccc([C@@H]2Sc3ccccc3NC(=O)[C@@H]2O)cc1`, which “activity change, negative = inhibition” value is on record?
A: The value was 41.4%.

Q: With `C/C=C(/C(=C/C)c1ccc(OC(C)=O)cc1)c1ccc(OC(C)=O)cc1` as the compound, how does the “activity change, negative = inhibition” value read?
A: The value was 31.2%.

Q: With `Cc1ccc(C(C)OC(=O)C2(C)CCC(C(=O)O)C2(C)C)cc1` (stereo not given) as the compound, how does the “activity change, negative = inhibition” value read?
A: The value was -0.153%.

Q: With `O=C1CCCc2c(O)cccc21` as the compound, how does the “activity change, negative = inhibition” value read?
A: Its value is 8.27%.

Q: With `NS(=O)(=O)c1ccc(N2CCCCS2(=O)=O)cc1` as the compound, how does the “activity change, negative = inhibition” value read?
A: The value was -2.19%.

Q: Which “activity change, negative = inhibition” value does the source give for `O=C(Oc1ccccc1)c1cccc(C(=O)Oc2ccccc2)c1` here?
A: The value was 5.42% [at 92.8 µM].

Q: For `CNC[C@H](O)[C@@H](O)[C@H](O)[C@H](O)CO`, which “activity change, negative = inhibition” value is on record?
A: The value was 1.59%.

Q: For `Cc1cc2nc3ccc(=[N+](C)C)cc-3sc2cc1N`, which “activity change, negative = inhibition” value is on record?
A: Its value is 229%.

Q: With `C[C@@]12CCC[C@H]1[C@@H]1CC[C@H]3C[C@@H](O)CC[C@]3(C)[C@H]1CC2` as the compound, how does the “activity change, negative = inhibition” value read?
A: The value was 5.47%.

Q: For `O=C(C1CCCCC1)N1CC(=O)N2CCCc3ccccc3C2C1` (stereo not given), which “activity change, negative = inhibition” value is on record?
A: The value was -1.14%.

Q: With `CCCC(=O)Nc1ccc(O)c(C(C)=O)c1` as the compound, how does the “activity change, negative = inhibition” value read?
A: The value was -1.65%.

Q: With `O=C(c1ccco1)N1CCNCC1` as the compound, how does the “activity change, negative = inhibition” value read?
A: Its value is -2.12%.

Q: Which “activity change, negative = inhibition” value does the source give for `Nc1ccc(O)cc1` here?
A: Its value is -5.67%.

Q: Which “activity change, negative = inhibition” value does the source give for `OC(CCCN1CCCCC1)(c1ccccc1)c1ccccc1` here?
A: Its value is 1.13%.

Q: With `CC(=O)OC[C@H]1O[C@@H](OC(C)=O)[C@H](OC(C)=O)[C@@H]1OC(C)=O` as the compound, how does the “activity change, negative = inhibition” value read?
A: Its value is 0.315%.

Q: With `OCCCc1ccccc1` as the compound, how does the “activity change, negative = inhibition” value read?
A: Its value is 1.92%.

Q: Which “activity change, negative = inhibition” value does the source give for `CC1(C)S[C@@H]2[C@H](NC(=O)C(c3ccccc3)S(=O)(=O)O)C(=O)N2[C@H]1C(=O)O` (stereo not given in full) here?
A: The value was -13.1%.

Q: Which “activity change, negative = inhibition” value does the source give for `CSc1ccc(/C=C2/C(C)=C(CC(=O)O)c3cc(F)ccc32)cc1` here?
A: Its value is 0.272%.

Q: Which “activity change, negative = inhibition” value does the source give for `CCN1C(=O)c2ccccc2C1Nc1ccc(OCCN2CCCCC2)cc1` (stereo not given) here?
A: The value was 3.35%.

Q: For `CN1CCCN(C(c2ccccc2)c2ccc(Cl)cc2)CC1` (stereo not given), which “activity change, negative = inhibition” value is on record?
A: The value was 0.804%.

Q: Which “activity change, negative = inhibition” value does the source give for `Nc1ccc2c(c1)CN1C(=O)c3ccccc3C1=N2` here?
A: Its value is 69.2% [at 20.1 µM].

Q: With `COc1cc(/C=C/C(N)=O)cc(OC)c1OC` as the compound, how does the “activity change, negative = inhibition” value read?
A: The value was -13%.

Q: For `CC(=O)Nc1ccn(C2COC(COC(=O)c3ccccc3)O2)c(=O)n1` (stereo not given), which “activity change, negative = inhibition” value is on record?
A: The value was -0.505%.

Q: With `Clc1ccc2c(c1)Nc1ccccc1S2` as the compound, how does the “activity change, negative = inhibition” value read?
A: Its value is 4.63%.

Q: For `CC(C)OP(=O)(CP(=O)(OC(C)C)OC(C)C)OC(C)C`, which “activity change, negative = inhibition” value is on record?
A: The value was -3.48%.

Q: With `CC(=O)O[C@@H]1C(=O)O[C@@H]2[C@H]1OC(=O)[C@@H]2OC(C)=O` as the compound, how does the “activity change, negative = inhibition” value read?
A: The value was 9.23%.

Q: With `CC(C)Cc1ccc(C(C)C(=O)OCc2ccccn2)cc1` (stereo not given) as the compound, how does the “activity change, negative = inhibition” value read?
A: The value was -2.02%.

Q: For `CC1(C)O[C@@H]2C[C@H]3[C@@H]4CCC5=CC(=O)C=C[C@]5(C)[C@@]4(F)[C@@H](O)C[C@]3(C)[C@]2(C(=O)CO)O1`, which “activity change, negative = inhibition” value is on record?
A: Its value is -8.29%.

Q: For `COc1c(C)c2c(c(O)c1C/C=C(\C)CCC(=O)OCCN1CCOCC1)C(=O)OC2`, which “activity change, negative = inhibition” value is on record?
A: Its value is -121%.

Q: For `CCc1cc(S(=O)(=O)O)c2cc(C(C)C)cccc1-2`, which “activity change, negative = inhibition” value is on record?
A: Its value is -2.39%.

Q: With `CCOC(=O)CN1CCCC1=O` as the compound, how does the “activity change, negative = inhibition” value read?
A: The value was 2.86%.

Q: With `NCC(=O)O` as the compound, how does the “activity change, negative = inhibition” value read?
A: Its value is -0.11% [at 20.1 µM].
